Test results taken from PubChem BioAssay AID488969 (Vanderbilt High Throughput Screening Facility, 2010).
Over roughly 110,000 compounds, “z-score” has its median near -0.1; the highest 2% begin near 2. The list comes from a sample in which the highest values are over-represented; it also holds similar structures and randomly drawn compounds. Active and inactive are the calls of the source.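 How the source made its calls: active means z-score in the third read window above 3 or below -3; inactive means the rest.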

What follows are molecules tested against Metabotropic glutamate receptor 8 (Rattus norvegicus) (UniProt P70579) (assay: mGluR8 Gi/Go-coupled signaling modulation – cell-based, rat, thallium flux, HTS, primary screen (AID 488969)). Details: HEK293 rat mGluR8, GIRK (G protein-gated inwardly rectifying potassium channel) thallium flux, FluoZin2; at 10 µM; stronger effect = higher value; submaximal glutamate (EC20) added with thallium.
Chain of Metabotropic glutamate receptor 8 (Rattus norvegicus) (P70579 whole entry, looked up): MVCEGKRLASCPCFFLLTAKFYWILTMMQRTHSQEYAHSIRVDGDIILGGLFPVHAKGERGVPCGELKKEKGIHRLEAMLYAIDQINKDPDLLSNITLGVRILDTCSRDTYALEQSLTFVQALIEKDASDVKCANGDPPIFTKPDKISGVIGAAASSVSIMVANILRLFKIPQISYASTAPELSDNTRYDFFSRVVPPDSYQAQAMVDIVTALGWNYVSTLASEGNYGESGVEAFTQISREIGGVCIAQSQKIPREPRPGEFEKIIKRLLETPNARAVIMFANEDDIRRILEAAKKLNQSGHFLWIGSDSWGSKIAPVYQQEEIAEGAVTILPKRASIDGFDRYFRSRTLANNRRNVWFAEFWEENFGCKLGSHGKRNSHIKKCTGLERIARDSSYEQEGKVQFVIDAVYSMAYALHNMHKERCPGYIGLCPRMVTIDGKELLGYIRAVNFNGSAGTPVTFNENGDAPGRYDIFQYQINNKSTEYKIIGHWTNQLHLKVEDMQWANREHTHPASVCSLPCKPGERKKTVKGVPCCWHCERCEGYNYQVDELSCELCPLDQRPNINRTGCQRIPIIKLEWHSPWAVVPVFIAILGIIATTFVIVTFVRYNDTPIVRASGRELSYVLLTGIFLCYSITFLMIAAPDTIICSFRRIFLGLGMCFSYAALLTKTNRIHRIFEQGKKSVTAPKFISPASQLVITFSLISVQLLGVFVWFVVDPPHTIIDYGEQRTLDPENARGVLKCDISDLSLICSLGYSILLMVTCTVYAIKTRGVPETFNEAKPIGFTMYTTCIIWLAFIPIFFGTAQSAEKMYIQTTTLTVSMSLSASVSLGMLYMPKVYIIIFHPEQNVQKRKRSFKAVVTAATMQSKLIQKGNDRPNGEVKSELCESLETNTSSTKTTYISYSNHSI
Molecule `COCC(C)n1c(C)cc(C(=O)CSc2ccc(NC(C)=O)cc2)c1C` (stereo not drawn) has a z-score of 0.445.
In the case of `CC(C)(C)NC(=O)COC(=O)c1ccccc1OCC(=O)Nc1ccc(Br)cc1`, the z-score is reported as -0.154.
Work on `O=C(NCc1ccncc1)C(=O)Nc1nc(C23CC4CC(CC(C4)C2)C3)cs1` yielded a z-score of 0.792.
For `Cc1ccc(Cn2c(SCC(=O)N/N=C/c3ccc(C)o3)nc3ccccc32)cc1`, the z-score was -0.169.
`CCN(CC)S(=O)(=O)c1cc(NC(=O)Cn2cnc3ccccc3c2=O)ccc1C` was tested, and the z-score was 3.32 (active).
In the case of `COc1ccc(OCC(=O)NC(=S)Nc2ccc(S(=O)(=O)Nc3cc(OC)nc(OC)n3)cc2)cc1`, the z-score is reported as -0.254.
Work on `O=C(O)c1cc(=O)c2cc(Cl)ccc2o1` yielded a z-score of -0.147.
For `Cc1ccc(NC(=O)CN2C(=O)N/C(=C/c3ccc(C)s3)C2=O)cc1`, the z-score was 0.22.
Molecule `COc1cc(C)c(-c2cc(C(=O)O)c(C)o2)cc1C(C)C` has a z-score of -0.106.
`CCN(CC)c1nc2nonc2nc1N(CC)CC` was tested, and the z-score was 2.53.
`O=c1oc2c(CN3CCOCC3)c(O)ccc2c2c1CCC2` showed a z-score of 0.00993.
With `CCOCCn1c(=NC(=O)c2cc3ccccc3oc2=O)sc2cc(S(N)(=O)=O)ccc21` the z-score was -0.105.
`COc1ccc(C2CC(c3ccc(Cl)cc3Cl)Nc3nc(N)nn32)cc1` (stereo not drawn) showed a z-score of 1.46.
`COc1cc(OC)cc(C(=O)NNC(=O)NC2CCCCC2)c1` gave a z-score of -0.0486.
`O=C(OC1CCN(c2ncc(C(F)(F)F)cc2Cl)CC1)c1ccc(Cl)cc1` showed a z-score of -0.0974.
With `CCc1cc2c(N=Nc3c(O)[nH]c4ccccc34)ncnc2s1` the z-score was -0.149.
Molecule `CCOc1ccccc1NC(=O)c1cc(S(=O)(=O)N2CCC3(CC2)OCCO3)ccc1F` has a z-score of -0.432.
With `FC(F)(F)c1cnc(NNC(=S)Nc2ccc(Cl)cc2)c(Cl)c1` the z-score was 6.35 (active).
With `C=CCc1cccc2cc(C(=O)N(C)C)c(=O)oc12` the z-score was 0.176.
`CCOCCCNC(=O)Cc1c(C(=O)O)[nH]c2ccc(Cl)cc12` showed a z-score of 0.12.
`CCCCOCCCNC(=O)/C=C/c1ccccc1Cl` was tested, and the z-score was -0.149.
With `COc1ccc(N2CCN(C(=S)Nc3cc(C)cc(C)c3)CC2)cc1` the z-score was 0.06.
`O=C(COc1ccccc1Cl)NC(=S)N1CCc2ccccc21` was tested, and the z-score was 12.1 (active).
For `O=C(CN1C(=O)c2cccc3cccc(c23)C1=O)N1CCN(c2ccccn2)CC1`, the z-score was 8.64 (active).
`O=C(CN1C(=O)NC2(CCCC2)C1=O)Nc1ccc(F)cc1` gave a z-score of 0.19.
`Fc1ccccc1N1CCN(CC2CC3C=CC2C3)CC1` (stereo not drawn) showed a z-score of -0.343.
With `Cc1nc(SC2CCOC2=O)c2c(C)c(C)sc2n1` (stereo not drawn) the z-score was 4.12 (active).
`COc1ccc(OCCCN2CCCC(C)C2)cc1` (stereo not drawn) gave a z-score of 0.314.
Work on `Cc1ccccc1NC(=O)N(CCc1nc2ccccc2[nH]1)Cc1ccccc1` yielded a z-score of -0.292.
With `CCc1nnc(NC(=O)CSc2nc(-c3ccccc3)cc(-c3ccc(F)cc3)c2C#N)s1` the z-score was -0.163.
For `CCc1cc(-c2n[nH]c(=S)n2Cc2ccccc2)cs1`, the z-score was 0.464.
Molecule `O=C(N/N=C/c1c[nH]c2ccccc12)c1cc(-c2cccc3ccccc23)n[nH]1` has a z-score of -0.463.
For `CC(C)c1nc(=S)c2ccccc2[nH]1`, the z-score was 13.7 (active).
In the case of `CCc1ccc(NC(=O)c2cc(C)on2)cc1`, the z-score is reported as -0.546.
In the case of `CCCCCCCCc1nc(=S)[nH][nH]1`, the z-score is reported as 15.3 (active).
In the case of `COc1ccc(/C=N/NC(=O)CCCOc2ccc(Cl)cc2Cl)cc1`, the z-score is reported as -0.126.
For `Cn1cc(-c2nnnn2-c2ccc(Cl)cc2)c(C(F)(F)F)n1`, the z-score was 0.131.
Molecule `O=C(O)c1ccccc1NS(=O)(=O)c1cccc(C(F)(F)F)c1` has a z-score of -0.814.
For `O=C(CCCn1c(=S)[nH]c2cc3c(cc2c1=O)OCO3)N1CCN(c2ccc(Cl)cc2)CC1`, the z-score was -0.36.
Molecule `CCCOc1ccc(C(=O)NNC(=S)NC(=O)c2cc(-c3ccccc3)nc3ccccc23)cc1` has a z-score of 0.558.
In the case of `Cc1ccc(S(=O)(=O)n2cnc3cc([N+](=O)[O-])ccc32)cc1C`, the z-score is reported as 2.81.
Molecule `CC(C)(C)C(=O)NC(=S)N1CCCC1` has a z-score of -0.128.
`COc1ccc(-c2cc(-n3c(C(F)(F)F)nc4ccccc43)n(CCC#N)n2)cc1` gave a z-score of -0.215.
Molecule `CCCCN(CCCNC(=O)C1CCN(S(=O)(=O)N2CCOCC2)CC1)Cc1ccccc1` has a z-score of 2.95.
`COc1ccc2[nH]c(C)c(CCN3C(=O)C4C5C=CC(C5)C4C3=O)c2c1` (stereo not drawn) gave a z-score of -0.454.
`O=c1cc(CO)occ1OCc1cccc(C(F)(F)F)c1` showed a z-score of 0.0103.
Molecule `CC1CCN(CCCNC(=O)c2ccc(CSCc3cccc(Cl)c3)o2)CC1` has a z-score of 0.509.
Molecule `CC(=O)c1c(C)nc2ccccc2c1N` has a z-score of 0.205.
For `Cc1ccc(NC(=O)CN(C)C(=O)CCOc2ccccc2C)cc1`, the z-score was 1.66.
For `Cc1nn(C(C)C(=O)N2CCCCC2)c(=O)c2c1sc1ccccc12` (stereo not drawn), the z-score was -0.115.
In the case of `CCc1nnc(NS(=O)(=O)c2ccc(NC(=S)NC(=O)c3ccccc3)cc2)s1`, the z-score is reported as 5.21 (active).
With `NS(=O)(=O)c1ccc(CCNC(=O)CSc2ccccc2)cc1` the z-score was 0.222.
For `COc1cc(CN2CCCC(C)C2)cc([N+](=O)[O-])c1O` (stereo not drawn), the z-score was -0.494.
In the case of `COc1ccc(/C=N/NC(=O)C[n+]2ccccc2)c(OC)c1OC`, the z-score is reported as -0.273.
`O=C(c1ccccc1)c1ccc(OCCCN2CCCCC2)cc1` gave a z-score of 1.54.
`COC(=O)c1sc2nc(-c3ccco3)ccc2c1N` gave a z-score of 2.53.
Work on `CCc1ccc(N/C(SC)=C(/C#N)C(N)=O)cc1` yielded a z-score of 0.119.
`Cc1c(C)n(C)c2ccc(C(=O)Nc3cccc4ccccc34)cc12` showed a z-score of 0.368.
Work on `COc1cccc(CNCCSc2nnnn2C)c1OC` yielded a z-score of 0.709.
`Cc1nc2ccccc2c(=O)n1/N=C/c1ccc(O)cc1` showed a z-score of 0.481.
Molecule `CCOC(=O)C1=C(C)NC(C)=C(C(=O)OCC)C1C(=O)OCC(=O)N1c2ccccc2CC1C` (stereo not drawn) has a z-score of 2.55.
`O=C(COC(=O)c1cccs1)c1ccc2c(c1)OCCO2` gave a z-score of -0.579.
With `Cc1ccc(-c2ccnc(=S)[nH]2)cc1` the z-score was 0.997.
For `O=C(Cn1c(=O)[nH]c2ccsc2c1=O)NC1CCCCC1`, the z-score was -0.236.
With `O=C(NCc1ccco1)C(Cc1ccccc1)NS(=O)(=O)c1cccc2nsnc12` (stereo not drawn) the z-score was -0.0409.
For `CC1=CC(C)(C)N(C(=O)CSc2ncn[nH]2)c2ccc(C)cc21`, the z-score was 0.223.
For `Cc1ccc(CSc2ncnc3c2cnn3Cc2ccccc2)cc1`, the z-score was -0.449.
In the case of `O=C(CSc1nc(-c2ccc(F)cc2)cs1)N1CCOCC1`, the z-score is reported as 3.29 (active).
Molecule `CC(C)c1nc(N2CCOCC2)c(C#N)c2c1CCC2` has a z-score of 0.532.
`Cc1cccc(NC(=S)NNC(=O)c2ccc(Br)o2)c1` gave a z-score of 1.14.
In the case of `CCn1c(=O)c2ccccc2n2c(SCC(=O)N3CCc4ccccc4C3)nnc12`, the z-score is reported as 1.51.
In the case of `Cc1cc(N2CCOCC2)n2ncc(-c3ccccc3)c2n1`, the z-score is reported as -0.401.
`O=C(NC1(C(F)(F)F)NC(=O)N(Cc2cccnc2)C1=O)c1ccncc1` (stereo not drawn) was tested, and the z-score was 2.13.
For `Cc1ccccc1S(=O)(=O)c1c(C)cc(C)n(C(C)C)c1=O`, the z-score was -0.131.
In the case of `FC(F)(F)Oc1ccc(NC(=S)NCc2ccccc2)cc1`, the z-score is reported as 3.23 (active).
For `CCN(CC)C(=O)CSc1nnc(CCNC(=O)OC(C)(C)C)o1`, the z-score was 0.491.
For `O=C(NC(=S)Nc1ccccc1Cl)c1csnn1`, the z-score was 11.5 (active).
`CNC(=S)N/N=C(\C)c1ccc(C(C)(C)C)cc1` gave a z-score of 2.03.
`COc1ccc(N2CCN(S(=O)(=O)c3cccc(C(F)(F)F)c3)CC2)cc1` was tested, and the z-score was -0.0298.
With `COc1ccc(OC)c(NC(=O)C2CC(=O)n3ncnc3N2)c1` (stereo not drawn) the z-score was -0.244.
Molecule `Cc1nn(-c2ccccc2)c2c1C1(C(=O)N(C)c3ccccc31)C(C#N)=C(N)O2` (stereo not drawn) has a z-score of -0.0421.
For `C=CCC(NCc1ccco1)c1ccc(OC)cc1OC` (stereo not drawn), the z-score was -0.246.
`CCc1nnc(NC(=O)CSc2nnc(-c3ccncc3)n2C)s1` gave a z-score of -1.78.
Work on `CCOC(=O)c1cc2c(=O)n3cccc(C)c3nc2n(CC2CCCO2)c1=NC(C)=O` (stereo not drawn) yielded a z-score of -0.0779.
`CCSc1nc2cc(C(=O)OC)ccc2c(=O)n1CC` was tested, and the z-score was 0.836.
For `S=C(Nc1ccc(Cl)cc1)N1CCCC1`, the z-score was 0.113.
`Cc1cc(NS(=O)(=O)c2ccc(NC(=S)NC(=O)c3ccc(F)cc3)cc2)no1` was tested, and the z-score was -0.0103.
`Cc1cc(=O)n2[nH]c(C)c(-c3ccccc3)c2n1` was tested, and the z-score was -0.675.
For `CC(=O)c1cccc(NC(=O)CN(c2cccc(F)c2)S(C)(=O)=O)c1`, the z-score was -0.268.
With `COc1cccc(NC(=S)N/N=C2/CCCCc3ccccc32)c1` the z-score was 8.28 (active).
`CCN(CC)c1ccc(NC(=O)CN2CCN(S(=O)(=O)c3cc(Cl)ccc3OC)CC2)cc1` gave a z-score of -0.269.
For `CC(C)(C)n1nc2c(c1NC(=O)c1ccccc1F)CS(=O)C2` (stereo not drawn), the z-score was -0.492.
For `COc1ccccc1C(=O)NC(=S)NNC(=O)c1sc2ccccc2c1Cl`, the z-score was 3.35 (active).
In the case of `Cc1ccc(C(=O)NCCSc2ccc(Cl)cc2)cc1S(=O)(=O)Nc1ccccc1`, the z-score is reported as -0.43.
In the case of `Fc1cccc(NC(=S)Nc2ccc(Br)cc2)c1`, the z-score is reported as 0.843.
`Cc1ccc2oc(-c3cccc(NC(=O)Cc4cccs4)c3)nc2c1` was tested, and the z-score was 0.0421.
Work on `COc1ccc2[nH]c3c(Cl)ncnc3c2c1` yielded a z-score of -0.502.
`Cc1cccc(CSc2ncc(CO)n2C)c1` was tested, and the z-score was 0.12.
In the case of `Cc1ccc(C)c2[nH]c(=O)c(C(c3nnnn3Cc3ccccc3)N3CCc4ccccc4C3)cc12` (stereo not drawn), the z-score is reported as -0.148.
`O=C(Nc1nc2c(Cl)cccc2s1)c1ccc(Br)o1` gave a z-score of 0.452.
`CCOc1ccc(C2/C(=C(/O)c3ccccc3)C(=O)C(=O)N2CCCN(C)C)cc1OC` (stereo not drawn) gave a z-score of 0.188.
With `CN(C(=S)Nc1ccc(SC(F)F)cc1)c1ccc(O)cc1` the z-score was 0.142.
For `CN(C)S(=O)(=O)c1cccc(NC(=S)Nc2cc(Cl)cc(Cl)c2)c1`, the z-score was 8 (active).
`CCN1CCN(Cc2cccc(Oc3ccccc3)c2)CC1` gave a z-score of 0.156.
`CS(=O)(=O)N(CC(=O)O)c1ccc2c(c1)OCO2` showed a z-score of -2.86.
`CCOC(=O)CSC1=Nc2ccccc2C2=NC(CC(=O)NCc3ccc(OC)cc3)C(=O)N12` (stereo not drawn) showed a z-score of 0.556.
Molecule `O=C(OCCN1C(=O)c2cccc3c(N4CCOCC4)ccc(c23)C1=O)c1cccc(Cl)c1` has a z-score of 2.81.
`O=C1C2C(c3ccccc3)C=CC(c3ccccc3)C2C(=O)N1c1ccncc1` (stereo not drawn) gave a z-score of -0.325.
`Cc1cc(C)nc(SCc2nnc(SCC(=O)Nc3nccs3)n2C)n1` was tested, and the z-score was 0.465.
For `CCOC(=O)CSc1nnc(CNc2cccc(Cl)c2)n1-c1ccccc1`, the z-score was 2.85.
Work on `COC(=O)COc1ccc(S(=O)(=O)N2CCc3ccccc3C2)cc1` yielded a z-score of -0.687.
`CCOC(=O)c1c(NC=O)sc2c1CCC2` gave a z-score of -0.85.
`CCOC(=O)N1CCN(C(=O)CSCC(=O)Nc2nc(-c3ccc4c(c3)OCO4)cs2)CC1` showed a z-score of -0.296.
